Measurements as given in the supplement of paper PMC3484114.
± gives the standard deviation.

tested on: OVCAR-3-derived ovarian cancer stem-like cells (spheroids); experiment: cell growth relative to untreated control; higher = more growth (less inhibition); conditions: 2.29 µM; 96 h
Procedure, shortened: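 OVCAR-3 spheroid-derived stem-like cells were trypsin-dissociated, seeded at 50,000 cells/mL in stem cell medium in ultra-low attachment 96-well plates and preincubated 24 h. Compounds were then added at 2.29 uM for 96 h at 37°C, 5% CO2, in 4 replicate wells. Viability was read as TOX8 resazurin fluorescence (ex 560/em 590 nm) after 4 h. Percent growth was calculated relative to untreated wells after blank subtraction and Grubbs outlier removal.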

| Compound | cell growth [%] |
| --- | --- |
| COC1CC(C)C(OC)c2cc(O)cc(c2O)NC(=O)/C(C)=C/C=C\C(C)C(OC(N)=O)/C(C)=C/C(C)C1OC (centres undefined) | 29 ± 4.8 |
| CC(=O)N=C1N(/C=C2\C(=O)Oc3ccccc3C2=O)C(=O)/C(=C/c2ccccc2Cl)N1C | 122 ± 43 |
| NC(=O)C#CC(N)=O | 55.9 ± 13 |
| COc1cccc2c1C(=O)c1c(O)c3c(c(O)c1C2=O)C[C@@](O)(C(C)=O)C[C@@H]3O[C@@H]1C[C@@H](N(C)C)[C@@H](O)[C@@H](C)O1 | 26.5 ± 25 |
| CCN(CC)CCNC(=O)c1nn(-c2ccc(Cl)cc2)c2c1CCc1cc(OC)ccc1-2 | 79.1 ± 11 |
| COc1ccc2nc3cc([N+](=O)[O-])ccc3c(NNc3ccccc3)c2c1 | 76.2 ± 22 |
| N=C1C=C(N)C(=O)c2[nH]c(=O)ccc21 | 95.3 ± 55 |
| C/C(=N\NC(=S)N(C)C)c1ccccn1.[Cu][Br] | 11.1 ± 5.9 |
| Clc1ccc(C(c2ccccc2Cl)C(Cl)Cl)cc1 (centres undefined) | 128 ± 48 |
| Cc1c2cnccc2c(C)c2c1c1ccccc1n2CCOC(=O)c1ccccc1 | 127 ± 35 |
| O=C1C(Cl)=C(N2CCN(C3=C(Cl)C(=O)c4ccccc4C3=O)CC2)C(=O)c2ccccc21 | 52.1 ± 17 |
| Nc1nc(N)c(-c2cccc(C(F)(F)F)c2)c(Cc2cccc(C(F)(F)F)c2)n1 | 114 ± 34 |
| Cc1c(N=Cc2ccc(N(CCC#N)CCC#N)cc2)c(=O)n(-c2ccccc2)n1C | 133 ± 36 |
| CCOC(=O)/C(=C/c1ccc(N(C)C)cc1)N(CC)CC | 85 ± 9.3 |
| Nc1ccc2c(c1)S(=O)(=O)c1cc(N)ccc1-2 | 112 ± 21 |
| CNC(=O)c1cc(NC(=O)N(CCC#N)CCN(C(=O)N[C@@H](Cc2ccccc2)C(=O)N[C@@H](CC(C)C)C(=O)NC)c2ccccc2)ccc1OC | 98.9 ± 15 |
| CC(=O)OCc1cc(=O)n(C)c2c3c4c(cc12)c(C)cc(=O)n4CO3 | 95.1 ± 21 |
| Cc1ccc([S+](c2ccccc2)c2cc(C)ccc2C)cc1.O=C(OC(C(=O)[O-])C(OC(=O)c1ccccc1)C(=O)O)c1ccccc1 (centres undefined) | 43.6 ± 5.1 |
| COC1OC(COCc2ccc(Cl)cc2)C(OCc2ccc(Cl)cc2)C1O (centres undefined) | 110 ± 26 |
| COc1cccc(/C=N\NC(=O)C(C)SC(C)C(=O)N/N=C/c2cccc(OC)c2)c1 (centres undefined) | 100 ± 33 |

| Compound | cell growth [%] |
| --- | --- |
| C[C@@H]1C[C@H]2OC(=O)[C@@]3(C)CCC[C@@](C)([C@@H]23)[C@@]1(O)CCc1ccoc1 | 59.6 ± 12 |
| O=C1c2ccccc2C(=O)c2sc(Nc3ccc(Cl)cc3)nc21 | 14.5 ± 3.2 |
| O=C1C(c2cnc3ccccc3n2)=C(O)c2ccccc21 | 197 ± 48 |
| COC(=O)NC1C(C)OC(OC2C/C=C(/C)C3C=CC4C(OC5CC(OC6CC(O)C(OC7CC(O)C(OC)C(C)O7)C(C)O6)C(O)C(C)O5)C(C)CC(C)C4C3(C)/C(O)=C3\C(=O)OC4(CC(C)C(CO)=CC4/C=C\2C)C3=O)CC1(C)[N+](=O)[O-] (centres undefined) | 105 ± 34 |
| COc1ccc(C2=Nc3ccccc3SC(C)C2)cc1 (centres undefined) | 91.1 ± 17 |
| CCCCOCc1cc(CN2CCN(C)CC2)c(O)c2ncccc12 | 85.3 ± 33 |
| N#CC(=S)Nc1ccc(Cl)c(Cl)c1 | 90.6 ± 12 |
| O=C1NC(c2cccc3ccccc23)Nc2ccccc21 (centres undefined) | 34.9 ± 6.6 |
| Cn1cnc([N+](=O)[O-])c1Sc1nnnn1-c1ccccc1 | 92.6 ± 24 |
| CC(=O)/C(=C\c1cccc([N+](=O)[O-])c1)C(=O)Nc1ccccc1C | 81.8 ± 22 |
| O=[N+]([O-])c1ccc(-c2cn(-c3ccc(Cl)cc3)cn2)cc1 | 106 ± 23 |
| COc1cc2oc(=O)cc(C)c2cc1[N+](=O)[O-] | 137 ± 45 |
| Nc1nc(Cl)nc2c1ncn2[C@H]1C[C@H](O)[C@@H](CO)O1 | 82.7 ± 17 |
| CCN(CC)CCNc1ccc(C)c2sc3ccccc3c(=O)c12 | 77.7 ± 26 |
| CN(C)C(=S)/N=c1\ss/c(=N\C(=S)N(C)C)n1-c1ccc2c(c1)OCO2 | 76.4 ± 5.8 |
| CN1CCN(CCCN2c3ccccc3Sc3ccc(C(F)(F)F)cc32)CC1 | 79.1 ± 24 |
| Cc1c(Cl)cccc1NC(=O)CC1Sc2ccccc2NC1=O (centres undefined) | 116 ± 8.3 |
| CC1=C2C(=CO[C@H](C)[C@H]2C)C(=O)C(C(=O)O)=C1O | 112 ± 18 |
| COc1ccc2c(O)c3[n+](cc2c1OC)CCc1cc2c(cc1-3)OCO2 | 103 ± 14 |
